An excerpt weighted towards active compounds, which were near 7% of everything screened.
ATXN2 expr inh = Primary qHTS for Inhibitors of ATXN expression. Potency, µM (titrated, usually from 57 µM), actives largely listed as inhibitors. AID 1745845, 2022. HEK-293 ATXN2-luciferase reporter, luminescence, 24 h. 360,000 compounds, 0.72% hits; note: nearly all actives have a fitted effect of over 55% in size
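qHTS (up to 57 uM final) was run with 24 h compound exposure of reporter cells at 37 °C. Each well was multiplexed: SteadyGlo luminescence measured ATXN2-luciferase expression after a fluorogenic Gly-Phe-AFC viability readout (25 uM final).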
ATXN viability = Viability Counterscreen for Primary qHTS for Inhibitors of ATXN expression | S2 cells (HEK-293 line with an ATXN2-luciferase reporter) viability, CellTiter-Fluor protease fluorescence, 24 h | Potency, µM (titrated, usually from 56.7 µM), hits mostly cytotoxic | 400,000 compounds, 0.49% hits; note: nearly all actives have a fitted effect of over 40% in size
DRD3 antagonist = qHTS of D3 Dopamine Receptor Antagonist: qHTS. D(3) dopamine receptor (Homo sapiens), P35462. D3R cells, DiscoveRx beta-arrestin luminescence, antagonist mode; stronger effect = lower value. max response, negative = inhibition, %. 360,000 compounds, 2.5% hits; in the data active = max response below about -50%; inconclusive = no clear call, values can overlap the other calls
Target sequence (P35462 whole entry, looked up): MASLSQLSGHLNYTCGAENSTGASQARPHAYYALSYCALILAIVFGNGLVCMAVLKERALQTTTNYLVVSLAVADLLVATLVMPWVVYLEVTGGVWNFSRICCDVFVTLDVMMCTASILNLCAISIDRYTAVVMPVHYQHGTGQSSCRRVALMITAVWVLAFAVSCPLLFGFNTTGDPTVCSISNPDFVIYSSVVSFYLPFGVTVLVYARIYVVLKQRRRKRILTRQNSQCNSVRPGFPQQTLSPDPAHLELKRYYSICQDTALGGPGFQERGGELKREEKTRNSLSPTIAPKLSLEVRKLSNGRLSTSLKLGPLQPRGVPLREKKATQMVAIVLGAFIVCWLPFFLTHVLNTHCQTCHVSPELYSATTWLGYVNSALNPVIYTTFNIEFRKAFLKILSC
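Cells plated overnight at 1500 cells/well, then exposed to library compounds with dopamine controls for 90 minutes at 37 degrees C. DiscoveRx reagent added for 30–60 minutes at room temperature; luminescence read, quantitative HTS format.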
IL1B secr inh = qHTS for Inhibitors of Inflammasome Signaling: IL-1-beta AlphaLISA Primary Screen; THP-1 LPS/ATP IL-1B secretion, AlphaLISA, 16 h; stronger effect = lower value; activity change, % at 57.5 µM; 360,000 compounds, 4.7% hits; in the data active = activity change below about -50%; inconclusive = mostly about -30% to -49%
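THP-1 cells pretreated 1 hr with compounds (up to 57.5 uM final), then stimulated with LPS (250 ng/mL final) plus ATP (1.25 mM final); secreted IL-1B measured by AlphaLISA after 16 hr, decreased signal indicating inhibition.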
Integrin act MD = qHTS for Activators of Integrin-Mediated Alleviation for Muscular Dystrophy | alpha7betagal myoblasts, beta-gal FDG fluorescence, 48 h | 350,000 compounds, 0.064% hits | Potency, µM (series often up to 38.3 µM), usual class: activators | AID 624291, 2012; note: nearly all actives have a fitted effect of over 60% in size
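alpha7betagal+/- myoblasts (passage 13, 250/well) treated 48 h at 37C with compounds at 1:260 dilution of DMSO stock. Lysed, then beta-galactosidase activity read as FDG fluorescence (ex 480/em 540) after 30 min, with pre-read for autofluorescence.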
DRD3 agonist = qHTS of D3 Dopamine Receptor Agonist: qHTS; D(3) dopamine receptor (Homo sapiens), P35462; D3R DiscoveRx beta-arrestin cells, luminescence, 90 min; max activation, %; 410,000 compounds, 0.58% hits; AID 652048, 2013; in the data active = max activation above about 30%
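Cells at 1500/well, incubated overnight, then treated with pinned compounds (dopamine as control) for 90 min at 37 degrees C. DiscoveRx reagent added for 30 - 60 minutes at room temperature; luminescence read.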
A number is an active result; 0 = inactive; ? = inconclusive; - = not tested or not shown; [ ] = another dose, or the depositor's remark. Unless noted, calls come from the whole dose curve; as a rule, active = well fitted curve in the direction sought with a large enough effect; inconclusive = small, poorly fitted or top-dose-only effect, or another doubt; inactive = no such curve, though single readings can be large; an effect the other way counts as inactive or inconclusive.

SMILES	ATXN2 expr inh	ATXN viability	DRD3 antagonist	IL1B secr inh	Integrin act MD	DRD3 agonist
CCOC(=O)c1sc2nc(C)nc(NCc3ccccc3OC)c2c1C	?	0	0	0	0	33
Cn1c(=O)n(C)c2cc([N+](=O)[O-])c(N3CCN(C(=O)c4cccc(Cl)c4)CC3)cc21	0	0	-59.8	0	0	0
COc1ccc2oc(CS(=O)c3ccccc3)c(C(=O)O)c2c1 (centres undefined)	-	0	0	0	12.6µM	0
Cc1ccc(NC(=S)NC(=O)CC2CC(C)(C)OC2=O)cc1 (centres undefined)	-	0	0	0	0	0
CC1(C)Oc2ccc3ccc(=O)oc3c2/C(=C/Nc2ccc(O)cc2)C1=O	0	0	0	-80.6	0	0
O=C(CN1C(=O)c2ccccc2S1(=O)=O)Nc1ncc(Cl)cc1Cl	5.01µM	0	?	0	0	0
O=C1CC2(CCN(C(=O)c3ccc(Br)cc3)CC2)Oc2ccccc21	0	0	0	-51	0	0
CN(Cc1ccc(F)cc1)C(=O)c1cccc(S(=O)(=O)N2CCN(c3ccc(F)cc3)CC2)c1	0	0	0	-58	0	0
CCCCOc1ccc(S(=O)(=O)NC(=O)C2(C)CCN2C(=O)Cc2ccccc2Cl)cc1 (centres undefined)	0	0	0	0	-	0
CCOc1ccc(Nc2nc3ccccc3c3nnc(CC)n23)cc1	0	0	-	-	-	0
CSCCC(NC(=O)c1ccc(Cl)cc1)C(=O)OCC(=O)Nc1cc(Cl)ccc1C (centres undefined)	0	0	0	0	0	0
NS(=O)(=O)c1cccc2c1C(=O)c1cccc(O)c1C2=O	3.1µM	-	-	-	-	-
O=C(COc1ccc(Cl)cc1)Nc1ccc(N2CCN(C(=O)c3ccco3)CC2)cc1	0	0	0	?	0	0
CN(C)CCNC(=S)Nc1cccc(Cl)c1	0	0	0	-66	0	0
CCN(CC)c1ccc(CNc2nc3ccccc3n2CCN2CCCCC2)cc1	?	?	0	-105	0	0
CSc1cccc(NC(=O)Cn2c(=O)n(Cc3ccccc3)c(=O)c3sc4ccccc4c32)c1	0	0	-	-	-	0
COc1ccc(C(C)(O)c2nc(/C=C/c3ccccc3)cs2)cc1 (centres undefined)	0	0	-78	0	-	0
Cc1ccc(-c2csc(N(CC3CCCO3)C(=O)c3ccco3)n2)cc1 (centres undefined)	0	0	0	0	0	0
O=C(CC1CCCC1)Nc1ccc2c(c1)CCC2	0	0	0	0	0	0
O=C(c1cccs1)N1CCN(Cc2cn[nH]c2-c2ccc(F)cc2F)CC1	0	0	0	-50.6	?	0
O=C(c1ccccc1)c1ccccc1NC(=O)c1ccccc1C(=O)O	-	-	-	-	-	0
Cc1cccc(OCC(=O)NCC(=O)N/N=C/c2cc(Br)ccc2OCc2ccccc2)c1	0	0	0	0	0	0
COc1ccccc1CC(=O)N1CCN(c2ccccn2)CC1	0	0	0	0	0	0
CCc1ccc(NC(=O)CCc2c(C)nn(-c3ccc(N4CCOCC4)nn3)c2C)cc1	-	0	0	0	0	0
Cc1ccnc(Sc2ccc([N+](=O)[O-])cc2[N+](=O)[O-])n1	?	?	0	-103.7	0[7.66 µM]	0
SMILES	ATXN2 expr inh	ATXN viability	DRD3 antagonist	IL1B secr inh	Integrin act MD	DRD3 agonist
CCC(=O)N1CCC1(C)C(=O)Nc1cccc2c1CCCC2 (centres undefined)	0	0	0	0	-	0
Cc1oc(-c2ccc(Cl)cc2)cc1C(=O)NC1CCN(Cc2ccccc2)CC1	0	0	-65	?	0	0
COc1ccc(OC)c(NC(=O)CSc2nc3[nH]c(=O)cc(O)c3s2)c1	-	-	0	0	0	0
Cc1cc(C)n(S(=O)(=O)/C=C/c2ccccc2)n1	0	0	0	-108	0	0
COC(=O)[C@]12CCCCC=C1N(Cc1cccc3ccccc13)C(=O)[C@H](CC(=O)NCc1cccc3ccccc13)C2	0	0	0	0	-	0
O=[N+]([O-])c1cccnc1N1CCN(Cc2ccc3c(c2)OCO3)CC1	0	0	0	0	0	0
CCN1CCN(CCCNC(=O)c2csc3c2CCCCC3)CC1	0	0	-54	0	0	0
Oc1ccc(/C=C/c2ccnc3ccccc23)cc1	0	-	0	-62	0	0
Cc1cccc(COC[C@H](Cc2ccccc2)N2CCN(C(=O)c3cccc(Cl)c3)CCC2=O)c1	0	-	0	0	-	0
O=c1cc(CN2CCN(C/C=C/c3ccccc3)CC2)c2cc(O)ccc2o1	0	0	-62	-54	0	0
CCOC(=O)CNS(=O)(=O)c1cc(-c2nn(C)c(=O)c3ccccc23)ccc1C	0	0	0	-92	0	0
Cc1cccc(C)c1-n1c(C)cc(/C=N/NC(N)=S)c1C	0	?	-83.9	0	0	0
CC1CC(C)CN(C(=O)c2ccc(C(=O)c3ccccc3)cc2)C1 (centres undefined)	0	0	0	0	0	0
O=C(Nc1ccc(N2CCN(C(=O)c3ccc(Cl)cc3)CC2)cc1)c1cccnc1	0	0	0	?	0	0
Cc1ccc(OCCC(=O)Nc2ccc(F)c(F)c2)cc1	0	0	0	0	0	0
NS(=O)(=O)c1ccc(CCNC(=O)c2cc(-c3cccs3)nc3ccccc23)cc1	0	?	0	0	?	0
Nc1nc(CN2CCN(Cc3ccccc3)CC2)nc(Nc2ccccc2)n1	0	0	?	0	0	0
COc1ccc2ccc(OCC(=O)N3c4ccccc4NC(=O)CC3C)cc2c1 (centres undefined)	0	0	0	0	0	0
Cc1occc1C(=O)N1CCN(C(c2ccccc2)c2ccccc2)CC1	-	-	?	0	?	0
O=[N+]([O-])c1ccc(O)c(/C=N/n2cnnc2)c1	0	?	-83.0	0	0	0
C[C@@H]1CN([C@@H](C)CO)S(=O)(=O)c2ccc(/C=C/c3ccccc3)cc2O[C@@H]1CN(C)Cc1ccc(C(=O)O)cc1	?	?	0	0	0	38
COc1ccccc1C(=O)NC1CCN(C(=S)NCCc2ccccc2)CC1	0	0	0	-77.2	0	0
CCCCC[C@H]1CN(CCc2ccccc2)C(=O)[C@@H]1CC(=O)NCc1ccc(OC)cc1	0	0	0	-78.3	0	0
